MPTP block: inhibitors of mitochondrial permeability transition pore. 360,000 compounds, 1.4% hits. isolated mouse mitochondria, Ca2+ swelling absorbance, 30 min. inhibition, % at 10 µM;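 active = inhibition of 50% or more, scaled per plate between neutral and stimulator controls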;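 also: 0% = DMSO wells given calcium and 100% = 1 mM EGTA wells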
rCAG RNA binder: r(CAG) repeat RNA binding; AID 651821; inhibition, % at 3 µM; TO-PRO-1 dye displacement fluorescence; 370,000 compounds, 1.3% hits;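 active = inhibition above the plate cutoff, the mean of all test compounds on that plate plus 3 SD, cut at about 35% in these data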;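 also: 0% = DMSO alone and 100% = 100 µM mitoxantrone as full dye displacement; higher means more dye released from RNA so lower well fluorescence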
DSG3 Ab inh: human desmoglein-3 autoantibody binding inhibition; DSG3-coupled beads, scFv-anti-DSG3-GFP binding, flow cytometry; stronger effect = lower value; binding (percent of control), % at 10 µM; 310,000 compounds, 0.48% hits;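 active = binding more than 3 SD below its plate's average and above zero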;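 also: hits lower antibody fragment binding to DSG3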
ADAM10 inh: inhibitors of human ADAM10; O14672; recombinant ADAM10, EDANS/DABCYL FRET peptide cleavage, 3 h; inhibition, % at 7 µM; 370,000 compounds, 0.62% hits; AID 720582;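 active = inhibition above a per-campaign cutoff equal to the mean of compounds falling between control-based bounds plus 3 SD, cut at about 20% in these data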;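 also: 0% = DMSO wells while the 100% control is not disclosed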
ADAM17 inh: inhibitors of human ADAM17. P78536. recombinant ADAM17, EDANS/DABCYL FRET peptide cleavage. inhibition, % at 6.95 µM. 370,000 compounds, 0.83% hits. AID 720648;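 active = inhibition above the mean of compounds lying between control limits plus 3 SD, set per campaign, cut at about 8.5% in these data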;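 also: 0% = DMSO-only wells as the low control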
proKLK7 act: activators of human kallikrein-7 zymogen; purified proKLK7, EDANS-DABCYL substrate fluorescence; 100% is mature enzyme control, 0% vehicle; activation, % at 7 µM; 370,000 compounds, 0.9% hits; AID 652039;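 active = activation above the mean of all tested compounds plus 3 SD, computed per campaign excluding outliers beyond control limits, cut at about 13% in these data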
Target sequence (P49862 whole entry, looked up): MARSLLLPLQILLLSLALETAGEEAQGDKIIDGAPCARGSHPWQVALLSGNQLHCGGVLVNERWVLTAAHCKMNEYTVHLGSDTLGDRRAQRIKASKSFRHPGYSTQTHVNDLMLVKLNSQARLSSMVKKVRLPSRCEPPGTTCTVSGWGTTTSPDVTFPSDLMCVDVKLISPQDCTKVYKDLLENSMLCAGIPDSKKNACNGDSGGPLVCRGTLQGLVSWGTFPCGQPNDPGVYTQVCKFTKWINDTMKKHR
* marks the source's active call; other numbers are inactive results; i = inactive; . = no result given. This is a sample that favours compounds with a hit; in the whole collection about 4.7% have one here.

SMILES	MPTP block	rCAG RNA binder	DSG3 Ab inh	ADAM10 inh	ADAM17 inh	proKLK7 act
CC(C)(C)NC(=O)C(c1ccc(-c2ccccc2)cc1)N(C[C@H]1CC[C@@H]([C@@H]2CC[C@H](CO)O2)O1)C(=O)c1cccc(Cl)c1 (stereo partly drawn)	-1	5	95	-6	1	0
CC(C)Oc1ccc(C(=O)NC(=S)Nc2ccc(Cl)c(C(=O)O)c2)cc1	3	3	96	-19	-1	-1
CCC(C)N(C)C(=O)c1cc2ccccc2c(-c2ccccc2Cl)n1 (stereo not drawn)	1	0	20*	1	-1	0
CCCCn1c(SCC(N)=O)nc2ccc(N3CCOCC3)cc2c1=O	0	5	94	-295	-81	16*
Cc1oc(-c2ccc(Cl)cc2)nc1CS(=O)CC(=O)NCc1ccccc1 (stereo not drawn)	1	1	67*	0	-4	0
COC(=O)c1ccccc1Oc1cc(C(F)(F)F)nc(-c2ccccn2)n1	1	-3	111	0	0	1
CCCCNC(=O)Nc1nc2ccc(CC)cc2s1	3	6	107*	15	2	1
Cc1ccc(-c2nc3c(Cl)cc(C(F)(F)F)cn3c2Cc2ccccc2C(F)(F)F)cc1	2	35*	.	13	4	0
O=C(Nc1cc(C(F)(F)F)ccc1Cl)C(Sc1n[nH]c(=O)[nH]c1=O)c1ccccc1 (stereo not drawn)	3	31	91	6	-1	1
O=C(COC(=O)c1ccc(S(=O)(=O)N2CCCC2)cc1)NCc1ccc(Cl)cc1	0	-4	71*	4	1	0
O=C(COc1ccc(C(=O)O)cc1)Nc1cccc(C(F)(F)F)c1	-1	0	113	5	-4	0
O=C(Nc1cccc(NC(=O)c2ccc([N+](=O)[O-])o2)c1)c1ccco1	-1	1	53*	0	-2	1
Cc1ccc2c(c1)C(=O)C(=O)N2CC(=O)Nc1ccc(N2CCOCC2)cc1	-1	3	117	0	-3	1
CCOc1ccccc1N1C(=O)CC(N(O)c2ccccc2)C1=O (stereo not drawn)	0	5	106	-14	-1	67*
CC(=NNc1nc2ccccc2s1)c1ccncn1	1	2	.	2	-1	-1
Cc1cc(-c2n[nH]c(=S)n2N=Cc2cc(Br)ccc2F)n[nH]1	.	14	.	5	1	0
CN1OC[C@@H]2CN3C(=NCCc4ccccc4)Sc4ccccc4[C@@H]3C[C@@H]21	.	0	.	-11	-4	1
O=C(OCCOCCN=C1NS(=O)(=O)c2ccccc21)c1ccc(F)cc1	0	0	48*	3	-1	0
O=C1CC(N(CCc2ccccc2)C(=S)Nc2ccccc2)C(=O)N1c1ccc(F)cc1 (stereo not drawn)	4	4	113	2	-2	1
CCC(C)(C)C1CCC2(CC1)NC(=O)N(CC(=O)N1CCN(c3ccccc3OC)CC1)C2=O (stereo not drawn)	0	2	101	2	-2	1
FC(F)C(F)(F)Oc1cccc(Nc2nccn3c(-c4cccc5cccnc45)cnc23)c1	0	8	.	-19	-5	-7
CCCCc1cc(=O)oc2cc(C)cc(OCC(=O)NC(Cc3ccc(Cl)cc3)C(=O)O)c12 (stereo not drawn)	0	40*	.	-376	-96	5
O=C(NC1CSC/C1=N\O)c1ccccc1 (stereo not drawn)	1	-1	82*	-6	-3	0
COc1ccc(C(C)=O)cc1COC(=O)c1cc(C)nc2ccccc12	-1	-5	61*	5	0	0
COC(=O)c1cc2c(c3c4cc(C)ccc4n(S(=O)(=O)c4ccc(OC)cc4)c13)C(=O)N(Cc1ccccc1OC)C2	.	14	.	-12	-2	-1
SMILES	MPTP block	rCAG RNA binder	DSG3 Ab inh	ADAM10 inh	ADAM17 inh	proKLK7 act
Cc1ccc(-c2cc(C(=O)Nc3cccnc3)c3ccccc3n2)o1	-2	11	81*	-64	-25	7
CN(C)c1ccc(/C=N/NC(=O)c2nnn(-c3nonc3N)c2COc2ccc(F)cc2)cc1	1	-2	77*	-13	-5	0
Cc1ccc(S(=O)(=O)N(C)[C@H]2C[C@H]3c4cc(-c5ccc6c(c5)OCO6)ccc4CCN3C[C@H]2[C@H](C)O)cc1	.	9	.	-11	-5	0
COc1ccc(C(=O)/C=C/Nc2ccc(S(N)(=O)=O)cc2)cc1OC	-2	6	71*	-33	-13	3
CS(=O)(=O)N(CC(=O)N1CCOCC1)c1cccc(F)c1	1	-1	77*	-1	-1	-1
On1c(-c2ccccc2)nc2ncccc21	0	2	73*	-9	-3	0
CCOc1ccc(S(=O)(=O)N2CCN(C(=O)c3ccccc3Cc3ccccc3)CC2)cc1	-1	0	80*	0	-3	1
O=C(O)c1cccc(S(=O)(=O)N2CCC(Cc3ccccc3)CC2)c1	2	22	114	-8	-1	1
COc1ccc(CNC(=O)c2c(O)c3cc(OC)c(OC)cc3[nH]c2=O)cc1OC	2	3	79*	-4	-5	0
CCOC(=O)c1sc(=NC(=O)c2ccccc2Br)n(C)c1C	1	-3	68*	10	3	0
COc1ccc(/C=N/NC(=O)c2ccco2)cc1Cn1nc(C)c([N+](=O)[O-])c1C	2	2	-160*	-2	0	1
O=C(Cc1ccccc1)NNC(=S)Nc1ccccc1	1	1	100	-5	-8	0
CCCCCN(C(=O)Cc1c(C)n(CCCCC)c2ccccc12)c1ccc(Oc2cccnc2)c(C)c1	.	2	.	-7	-3	1
CCOC(=O)CC1(NC(=O)c2cc(COc3cccc(OC)c3)on2)CCCCC1	7	-4	81*	-1	1	0
COc1cccc(NC(=O)CN(C)C(=O)/C=C/c2ccc3ccccc3n2)c1	0	7	109	-11	-5	0
CCOc1cc(CN2CCN(c3ncccn3)CC2)ccc1OC	3	-10	84*	0	-1	0
COc1ccc(OC/C(O)=C(\C#N)c2nc3ccccc3[nH]2)cc1	0	0	16*	-1	-5	0
COc1ccc(C(=O)Nc2ccccc2C(=O)O)cc1NC(=O)C(c1ccccc1)c1ccccc1	10	82*	91	7	1	1
COc1ccc(Cl)cc1N(CC(=O)N1CCC(C)CC1)S(C)(=O)=O	-1	-4	81*	4	0	-1
CCCn1c(CNS(=O)(=O)c2ccc(C)cc2)nc2ccccc21	0	-1	66*	-3	-2	0
Cc1c(Cc2ccccc2)c(=O)oc2c(O)c(O)ccc12	-1	21	.	-82	-31	-5
CS(=O)(=O)N1CCN(c2ccccc2NC(=O)c2ccc([N+](=O)[O-])o2)CC1	-1	2	28*	5	3	0

Bioassay records: PubChem BioAssay, several laboratories
